For 14 compounds, composite z-score and z-score results are on record in PubChem BioAssay.

The source made the active and inactive calls.

For experiment [1], the system named is PRMT1 (protein arginine N-methyltransferase 1). Briefly: PRMT1 binders on small-molecule microarrays, primary screen, biochemical, small-molecule microarray, 635 nm fluorescence (AID 1088).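 Further: binding of Prmt1 protein to compounds spotted on small-molecule microarray slides.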 Conditions: small-molecule microarray binding, higher = more signal.
The nature of experiment [2]: yeast growth modulation, basal conditions, primary screen, YJM789 clinical isolate, OD600, 24 h (AID 1089).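 Further: growth of clinical yeast isolate S. cerevisiae YJM 789 seeded 1000 cells per well; test concentration not given here.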 The note with it: S. cerevisiae YJM789 growth, higher = more signal, called active from +8 up or from −8 down.
The nature of experiment [3]: fission yeast growth modulation, primary screen, strain 972, OD600, 24 h, no modulator (AID 1090).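 Further: basal condition with compound alone and no growth modifier present; test concentration not given here.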 The note with it: S. pombe 972 growth, higher = more signal, called active from +8 up or from −8 down.
Experiment [4] is described as follows: S. cerevisiae growth modulation with rapamycin, primary screen, strain BY4716, OD600, 96 h (AID 1091). Further: test concentration not given here. Conditions: higher = more signal, called active from +8 up or from −8 down.
Experiment [5] addresses Torsin-1A-interacting protein 2 (Homo sapiens) (UniProt Q8NFQ8). Briefly: LULL1 binders on small-molecule microarray, primary screen, cell lysate, human LULL1 lysate, 635/667 nm fluorescence (AID 1092).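 Further: probe is lysate of COS7 cells overexpressing human LULL1; score merges per-feature 667 nm fluorescence with signal-to-noise.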 The note with it: hLULL1 lysate binding, 635 nm fluorescence, higher = more signal.
Experiment [6] is described as follows: E. coli growth modulation, two-sided OD650, primary screen, E. coli filamentation project, strain DRC41, 24 h (AID 1093).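 Further: MC1000 strain lacking acrAB efflux and sulA so SOS filamentation is blocked; test concentration not given here.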 Conditions: OD650, 24 h, higher = more signal, called active from +8 up or from −8 down.
The nature of experiment [7]: small-molecule microarray binders of probe aLefty2, primary screen, biochemical, biotinylated probe, 635/667 nm fluorescence (AID 1094).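 Further: score merges spot fluorescence near 667 nm with spot signal-to-noise ratio.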 Conditions: higher = more signal.
Experiment [8] relates to Noggin (protein binding on small-molecule microarray). In words: Noggin binders on small-molecule microarray, primary screen, biochemical, 635/667 nm fluorescence (AID 1095).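 Further: score merges 667 nm feature fluorescence with signal to noise over triplicate slides.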 The note with it: 635 nm fluorescence, higher = more signal.
For experiment [9], the target named is Neurogenic locus notch homolog protein 3 (Homo sapiens) (UniProt Q9UM47). In words: NOTCH3 binders on small-molecule microarray, primary screen, biochemical, 635/667 nm fluorescence (AID 1096). Conditions: NOTCH3 binding, 635 nm fluorescence, higher = more signal.
Neurogenic locus notch homolog protein 3 (Homo sapiens), sequence (Q9UM47 whole entry, looked up): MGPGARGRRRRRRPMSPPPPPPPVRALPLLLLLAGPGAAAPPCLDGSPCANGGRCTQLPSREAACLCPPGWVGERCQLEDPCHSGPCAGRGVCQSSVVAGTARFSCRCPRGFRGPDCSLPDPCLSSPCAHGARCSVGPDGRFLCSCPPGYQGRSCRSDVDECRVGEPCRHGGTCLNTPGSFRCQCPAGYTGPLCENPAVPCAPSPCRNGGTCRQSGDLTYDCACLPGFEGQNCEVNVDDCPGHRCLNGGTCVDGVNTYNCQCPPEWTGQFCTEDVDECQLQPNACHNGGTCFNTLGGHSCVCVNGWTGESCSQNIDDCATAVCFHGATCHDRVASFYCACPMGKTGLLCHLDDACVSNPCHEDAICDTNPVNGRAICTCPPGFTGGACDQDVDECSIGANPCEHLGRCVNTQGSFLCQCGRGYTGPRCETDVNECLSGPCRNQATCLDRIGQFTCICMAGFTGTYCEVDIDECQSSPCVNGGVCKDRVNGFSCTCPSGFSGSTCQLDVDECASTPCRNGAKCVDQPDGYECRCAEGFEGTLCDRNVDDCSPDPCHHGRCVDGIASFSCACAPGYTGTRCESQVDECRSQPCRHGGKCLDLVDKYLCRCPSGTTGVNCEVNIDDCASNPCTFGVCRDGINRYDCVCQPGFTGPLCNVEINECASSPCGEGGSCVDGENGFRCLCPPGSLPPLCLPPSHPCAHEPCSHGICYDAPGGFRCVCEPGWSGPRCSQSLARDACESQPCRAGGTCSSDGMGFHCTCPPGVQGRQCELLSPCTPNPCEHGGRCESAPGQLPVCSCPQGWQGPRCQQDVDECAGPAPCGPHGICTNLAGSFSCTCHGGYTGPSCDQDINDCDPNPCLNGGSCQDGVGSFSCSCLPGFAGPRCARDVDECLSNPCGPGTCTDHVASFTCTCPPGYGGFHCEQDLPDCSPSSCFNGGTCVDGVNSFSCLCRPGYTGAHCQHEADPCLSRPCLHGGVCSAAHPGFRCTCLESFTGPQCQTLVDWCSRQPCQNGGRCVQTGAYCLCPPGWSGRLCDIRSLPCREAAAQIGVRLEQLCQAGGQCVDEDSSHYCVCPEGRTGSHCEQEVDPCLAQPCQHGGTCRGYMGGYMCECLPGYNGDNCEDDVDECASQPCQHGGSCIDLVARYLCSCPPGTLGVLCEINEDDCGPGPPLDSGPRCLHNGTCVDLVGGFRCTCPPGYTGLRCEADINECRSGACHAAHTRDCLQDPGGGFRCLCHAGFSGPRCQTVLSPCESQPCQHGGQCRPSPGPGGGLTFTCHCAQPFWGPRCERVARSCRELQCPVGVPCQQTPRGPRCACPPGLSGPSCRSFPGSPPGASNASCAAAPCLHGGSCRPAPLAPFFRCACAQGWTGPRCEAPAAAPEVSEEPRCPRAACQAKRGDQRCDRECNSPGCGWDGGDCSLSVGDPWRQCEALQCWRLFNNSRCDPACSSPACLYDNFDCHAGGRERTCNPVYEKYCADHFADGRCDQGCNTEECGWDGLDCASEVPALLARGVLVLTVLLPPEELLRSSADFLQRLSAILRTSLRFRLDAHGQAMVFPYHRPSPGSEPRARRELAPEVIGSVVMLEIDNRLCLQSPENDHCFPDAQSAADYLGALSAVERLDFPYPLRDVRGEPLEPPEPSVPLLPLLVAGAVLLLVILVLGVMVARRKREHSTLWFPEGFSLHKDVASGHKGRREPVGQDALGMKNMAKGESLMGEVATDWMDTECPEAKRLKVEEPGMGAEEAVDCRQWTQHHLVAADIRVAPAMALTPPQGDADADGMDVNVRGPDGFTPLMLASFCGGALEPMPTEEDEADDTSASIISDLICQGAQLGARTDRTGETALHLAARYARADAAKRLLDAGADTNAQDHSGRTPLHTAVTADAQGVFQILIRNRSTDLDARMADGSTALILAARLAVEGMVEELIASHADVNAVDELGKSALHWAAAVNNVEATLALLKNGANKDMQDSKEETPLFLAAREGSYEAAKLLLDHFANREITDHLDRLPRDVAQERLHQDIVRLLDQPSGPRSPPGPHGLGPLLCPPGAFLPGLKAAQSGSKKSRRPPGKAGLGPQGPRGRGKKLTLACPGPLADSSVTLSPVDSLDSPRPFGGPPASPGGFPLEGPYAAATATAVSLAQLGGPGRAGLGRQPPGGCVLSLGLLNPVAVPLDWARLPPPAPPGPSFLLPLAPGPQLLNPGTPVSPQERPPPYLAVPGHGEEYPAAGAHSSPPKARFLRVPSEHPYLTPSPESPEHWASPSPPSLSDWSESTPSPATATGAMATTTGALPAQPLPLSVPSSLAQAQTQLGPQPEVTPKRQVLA
Experiment [10] can be described thus: small-molecule microarray binders of probe aEGFR, primary screen, biochemical, biotinylated probe, 635/667 nm fluorescence (AID 1097).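 Further: probe is a biotinylated anti-EGFR antibody binding compounds printed on slides; score combines fluorescence near 667 nm and signal to noise of each spot.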 The note with it: higher = more signal.

Torsin-1A-interacting protein 2 (Homo sapiens), sequence (Q8NFQ8 whole entry, looked up): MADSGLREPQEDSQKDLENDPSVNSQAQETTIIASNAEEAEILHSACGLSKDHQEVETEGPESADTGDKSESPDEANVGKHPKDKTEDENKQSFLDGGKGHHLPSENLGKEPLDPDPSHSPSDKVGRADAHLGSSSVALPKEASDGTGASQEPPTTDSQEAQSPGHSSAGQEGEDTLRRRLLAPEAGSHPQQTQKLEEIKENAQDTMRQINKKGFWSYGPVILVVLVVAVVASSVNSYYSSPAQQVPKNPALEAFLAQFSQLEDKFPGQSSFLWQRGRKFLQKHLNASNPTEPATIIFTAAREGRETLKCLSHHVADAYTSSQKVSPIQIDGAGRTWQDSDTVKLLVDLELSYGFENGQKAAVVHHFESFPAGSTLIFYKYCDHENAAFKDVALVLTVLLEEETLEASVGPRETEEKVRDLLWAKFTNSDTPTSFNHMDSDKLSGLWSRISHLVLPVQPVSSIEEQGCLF

Turning to `COc1ccc([Si](C)(C)[C@H]2[C@H](CC(=O)N3CCC[C@H]3CO)O[C@@]3(C(=O)N(Cc4cccc(N5C(=O)c6cccc7cccc5c67)c4)c4ccccc43)[C@@H]2C)cc1`, the composite z-score in experiment [1] was 1.56; in [5], 2.08; in [7] it was 0.031; in experiment [8], 1.57; in experiment [9], 1.05; in [10], -0.0549. Besides, the z-score in experiment [2] is -0.0977 (inactive); in [3] it was 0.696 (inactive); in [4] it was -0.15 (inactive); in [6] it was -0.0831 (inactive).

With `COCCOC(=O)N1C(=O)[C@@]2(c3cc(C#CCNC(N)=O)ccc31)[C@H](C(=O)NC[C@H](O)c1ccccc1)[C@H]1C(=O)O[C@H](c3ccccc3)[C@H](c3ccccc3)N1[C@@H]2c1ccccc1OCCO`, the composite z-score is 1.55 in [1]; 2.6 in [5]; -0.0644 in experiment [7]; 1.72 in experiment [8]; 0.98 in experiment [9]; -0.118 in experiment [10]. For the same compound, the z-score in experiment [2] is 1.56 (inactive); in [3] it was 1.11 (inactive); in experiment [4] it was 3.45 (inactive); in experiment [6], -0.124 (inactive).

With `CN(C)CCCNC(=O)[C@@]1(c2ccc([N+](=O)[O-])cc2)CC(=O)N(C2CCCCC2)[C@@H]1c1ccc(CO)cc1I`, the composite z-score in experiment [1] was 1.07; in experiment [5] it was 1.84; in experiment [7] it was -0.147; in experiment [8] it was 0.331; in experiment [9], 0.215; in experiment [10] it was -0.0679. For the same compound, the z-score in [2] is -1.13 (inactive); in experiment [3] it was -20.1 (active); in experiment [4], -3.11 (inactive); in experiment [6], -0.112 (inactive).

`C[C@@H]1ON(c2cccc(C(=O)OC(C)(C)C)c2)[C@H](c2ccc(Br)cc2)[C@H]1C(=O)N1C(=O)OC[C@H]1Cc1ccccc1`: the composite z-score in [1] was 1.54; in [5] it was 1.5; in experiment [7] it was -0.0408; in experiment [8], 0.57; in experiment [9] it was 1.12; in experiment [10], -0.0039. The z-score was 0.912 (inactive) in experiment [2], 1.38 (inactive) in experiment [3], 0.528 (inactive) in experiment [4] and -0.448 (inactive) in [6].

As for `O=C1O[C@H](c2ccccc2)[C@H](c2ccccc2)N2[C@H]1[C@@H](C(=O)Nc1nc3ccccc3s1)[C@]1(C(=O)Nc3ccc(C#CCCO)cc31)[C@H]2c1ccc(OCCO)cc1`, the composite z-score is 1.55 in experiment [1]; 3.19 in experiment [5]; -0.137 in [7]; 1.72 in [8]; 1.12 in experiment [9]; -0.0368 in [10]. The z-score was 0.737 (inactive) in experiment [2], 0.933 (inactive) in experiment [3], 2.84 (inactive) in [4] and 0.0573 (inactive) in experiment [6].

Regarding `COc1ccc(C(O)C2C=CC3C(=O)NC(=O)C3N2Nc2ccccn2)cc1` (stereo not given), the composite z-score in experiment [1] was determined as 0.425; in experiment [5], 0.665; in [7], 0.251; in [8], 0.195; in experiment [9] it was 0.49; in experiment [10], 0.164. The z-score is 0.181 (inactive) in [2], 0.312 (inactive) in [3], 0.359 (inactive) in experiment [4] and -0.434 (inactive) in [6].

`COCCOC(=O)N1C(=O)[C@@]2(c3cc(C#CCCO)ccc31)[C@H](C(=O)N1CCc3cc(OC)c(OC)cc3C1)[C@H]1C(=O)O[C@H](c3ccccc3)[C@H](c3ccccc3)N1[C@@H]2c1ccc(O)cc1`: the composite z-score in experiment [1] was 1.54; in [5], 2.55; in experiment [7], 0.0262; in experiment [8], 1.07; in [9], 1.08; in experiment [10] it was -0.0191. Besides, the z-score is 1.42 (inactive) in experiment [2], 0.0725 (inactive) in experiment [3], 1.8 (inactive) in experiment [4] and 0.199 (inactive) in experiment [6].

On to `COc1ccc(C(O)C2C=CC3C(=O)N(c4ccccc4)C(=O)C3N2Nc2ccc(C(C)C)cc2)cc1OCc1ccccc1` (stereo not given), for which the composite z-score in [1] worked out at 1.61; in experiment [5], 2.97; in [7] it was 0.308; in experiment [8] it was 0.112; in experiment [9] it was 1.03; in [10] it was 0.339. In addition, the z-score in [2] is 0.345 (inactive); in experiment [3], 0.309 (inactive); in experiment [4], -0.707 (inactive); in [6], -3.72 (inactive).

Turning to `CCCCCCC#C[Si](O[C@H](c1ccccc1)c1cn([C@H](CO)Cc2ccccc2)nn1)(C(C)C)C(C)C`, the composite z-score in [1] is 1.55; in [5] it was 1.7; in experiment [7], -0.198; in [8] it was 0.0817; in experiment [9], -0.0029; in experiment [10], -0.115. In addition, the z-score was -2.3 (inactive) in [2], -16.2 (active) in experiment [3], -1.57 (inactive) in experiment [4] and 1.16 (inactive) in experiment [6].

On to `COc1ccc([Si](C)(C)[C@H]2[C@H](CC(=O)N3Cc4ccccc4C[C@H]3CO)O[C@@]3(C(=O)N(Cc4ccc(N5CCC5=O)cc4)c4ccccc43)[C@@H]2C)cc1`, for which the composite z-score in experiment [1] came out at 1.54; in [5], 2.6; in experiment [7] it was 0.148; in [8], 1.57; in experiment [9] it was 1.14; in experiment [10], 0.0321. For the same compound, the z-score in experiment [2] was -1.57 (inactive); in experiment [3], 0.52 (inactive); in experiment [4], 0.98 (inactive); in [6], 1.65 (inactive).

As for `CN1C(=O)C2C=CC(C(O)c3ccc(I)cc3)N(N3CCCCC3)C2C1=O` (stereo not given), the composite z-score in [1] was 1.55; in experiment [5] it was 3.36; in [7], 0.583; in experiment [8] it was 0.282; in experiment [9] it was 1.04; in [10], 0.0747. Also, the z-score is 0.276 (inactive) in [2], -1.13 (inactive) in experiment [3], -0.0412 (inactive) in [4] and -1.74 (inactive) in [6].

Regarding `O=C1OCCC/C=C\[C@H]2OC34C=CCN(CCN5CCOCC5)C(=O)[C@H]3N(CCCO)C(=O)[C@@H]4C12` (stereo not given in full), the composite z-score in [1] is -0.622; in experiment [5] it was 3.54; in [7] it was -0.381; in experiment [8], -0.813; in [9], -0.93; in experiment [10] it was -0.199. The z-score in experiment [2] is -1.35 (inactive); in [3], -0.632 (inactive); in experiment [4], -0.595 (inactive); in [6], -0.44 (inactive).

In the case of `COc1ccc(COC2OC[C@]3(C)[C@H]4C5=C(CN3C(=O)OC(C)(C)C)[C@H](C)C(CO)C(CO)C5CC[C@@H]24)cc1` (stereo not given in full), the composite z-score turned out to be 0.482 in experiment [1]; 3.27 in [5]; 0.341 in experiment [7]; 0.277 in experiment [8]; 1.06 in experiment [9]; 0.0699 in experiment [10]. In addition, the z-score was 0.677 (inactive) in experiment [2], 0.805 (inactive) in experiment [3], 0.502 (inactive) in [4] and -1.76 (inactive) in experiment [6].

For the compound `CC(C)C[C@@H]1NC(=O)[C@@H]2C[C@H](C(=O)NCCCCCN)[C@H](c3cccc(OCCO)c3)N2C1=O`, the composite z-score in experiment [1] was 1.3; in experiment [5], 2.73; in experiment [7], 0.215; in experiment [8], 0.359; in experiment [9] it was 0.244; in experiment [10] it was -0.0549. The z-score was -4.39 (inactive) in experiment [2], -0.894 (inactive) in experiment [3], -1.13 (inactive) in experiment [4] and 0.758 (inactive) in experiment [6].
